Reference: PubChem BioAssay (NCI)
About 83,000 compounds went through this panel and 20% of them were active in at least one assay; those are over-represented in the sample as a whole.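 Treatment: one concentration, 48 hours, 96-well format. Scoring: percent growth, with anything below 10 considered active.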 Calls of active or inactive are those of the source.

The compounds below were run on HL-60(TB) leukemia (assay: NCI-60 one-dose screen, 48 h (100 = growth as untreated, 0 = no growth, -100 = all killed)). Details: 10 µM unless noted.

Structure (SMILES)	growth
COC(=O)C(C)NS(=O)(=O)/N=C1\NC(=O)NC1=C(Cl)Cl (stereo not given)	98.7% (inactive)
CCc1cc(OC(=O)N2CCC(N3CCCCC3)CC2)ccc1Nc1cc(-c2ccc(-n3cccn3)cc2)[nH]n1	62.5% (inactive)
COc1ccc2c(c1)c(CC(=O)[Se]CC#N)c(C)n2C(=O)c1ccc(Cl)cc1	-14% (active)
COc1cc(/C=N/Nc2ccnc3cc(Cl)ccc23)cc(OC)c1O	-44.6% (active)
O=S(=O)(Nc1ccc2c(c1)OC(F)(F)O2)c1ccc(-c2cnc(C3CC3)o2)cc1	3.85% (active)
N#Cc1c(-c2cccs2)cc(-c2cnccn2)nc1SCC(=O)N/N=C/c1ccccc1	110% (inactive)
O=C1CCC(N2C(=O)c3ccc(NS(=O)(=O)c4ccccc4OC(F)(F)F)cc3C2=O)C(=O)N1 (stereo not given)	-20.1% (active)
CC(C)Sc1nc(NC2CC2)c(C#N)c(-c2ccccc2)n1	112% (inactive)
COc1cc(-c2ccc3ncnc(NCc4ccccc4)c3c2)cnc1OC	66% (inactive)
CN1CCN(Cc2ccc(NC(=O)c3cncc(C#Cc4cnc(N)nc4)c3)cc2C(F)(F)F)CC1	19.4% (inactive)
CCCC(=O)NC(c1ccc(N(CC)CC)cc1)c1cc(C)c2cccnc2c1O (stereo not given)	-25% (active)
CCOP(=O)(OCC)OC[C@]12CCC(C)(C)CC1C1=CC[C@@H]3[C@@]4(C)CCCNC(C)(C)[C@@H]4CC[C@@]3(C)[C@]1(C)CC2 (stereo not given in full)	34.7% (inactive)
CCCn1cnc2c(c1=N)C(c1ccc(F)cc1)c1sc3c(CC)cccc3c1O2 (stereo not given)	-36.4% (active)
O=C(CSc1nnc(-c2ccc3nc(-c4ccccc4)[nH]c3c2)o1)Nc1ccc(C(=O)/C=C/c2ccccc2)cc1	109% (inactive)
C#CCOC(=O)[C@@H]1CCCN1CC#C	85.3% (inactive)
CC(C)(C)c1ccc(-c2nnc(-c3nc4ccccc4nc3Cl)o2)cc1	13.6% (inactive)
C#Cc1nc(/C=C\CCCCCCC(=O)NO)cs1	-53.8% (active)
O=C(CN1C(=O)CSC1=O)Nc1ccc(C(=O)/C=C/c2cc3ccccc3nc2Cl)cc1	71.9% (inactive)
CN1CCN(Cc2ccc(/C=N/Nc3ccnc4cc(Cl)ccc34)cc2)CC1	72.4% (inactive)
COc1ccc(Cn2cc3c(c2-c2cc(OC)c(OC)c(OC)c2)CCc2c(CN4CCOCC4)noc2-3)cc1	1.3% (active)

Structure (SMILES)	growth
COC(=O)c1ccc(NC2=C(Cl)C(=O)C(C)=C(C)C2=O)cc1	41.3% (inactive)
N#Cc1c(-c2ccc(Br)cc2)cc(-c2c[nH]c3ccccc23)nc1N	28.8% (inactive)
Cn1ccnc1C(=O)/C=C/c1ccc(NC(=O)c2c(F)c(F)c(F)c(F)c2F)cc1	78.3% (inactive)
Nc1ncc(-c2ccc3ncnc(N4CCc5cc(F)c(Cl)cc54)c3c2)cc1CO	-23.4% (active)
Cc1cc(-c2ccc(Cl)cc2)n(Cc2nnc(SCC(=O)Nc3ccc(S(N)(=O)=O)cc3)n2C2CCCCC2)n1	116% (inactive)
CCOC(=O)c1c(Nc2ccccc2)nn2c(N)c(C#N)c(-c3ccccc3)nc12	70.9% (inactive)
C#Cc1nc(C2=C(C)C(O)CC2)cs1 (stereo not given)	94.2% (inactive)
NC(=O)c1cccc(-n2ccc3cc(NC(=O)Nc4ccc(N5CCOCC5)c(C(F)(F)F)c4)ccc32)n1	-52.2% (active)
CCOC(=O)/C(F)=C/C1CC1CCc1cccc(C(F)(F)F)c1 (stereo not given)	91.4% (inactive)
N#Cc1nc(-c2ccccc2)oc1S(N)(=O)=O	27.1% (inactive)
COc1cc(/C=N/NC(=O)c2cn(C3CC3)c3c(OC)c(N4CC5CCCNC5C4)c(F)cc3c2=O)ccc1O (stereo not given)	-40.3% (active)
Nc1ncc(-c2ccc(NS(=O)(=O)c3ccc(Cl)c(Cl)c3)cc2)[nH]1	47.7% (inactive)
CCCC(=O)NC(c1cccnc1)c1ccc2c(C)ccnc2c1O (stereo not given)	6.67% (active)
CNC(=O)c1cc(N2CCc3cc(NC(=O)Nc4ccc(Cl)c(Cl)c4)ccc32)ccn1	124% (inactive)
Cc1sc2c(c1C)c(=O)nc1c(-c3nc(-c4ccc(F)cc4)no3)n[nH]n12	103% (inactive)
C=C1C(=O)O[C@@H]2/C=C(/C)C3=CC(=O)[C@@](C)(C[C@H](OC(=O)/C(C)=C\C)[C@@H]12)O3	-11.9% (active)
CN1CCN(c2ccc(NC(=O)Nc3ccc4c(ccn4-c4cccc(C(N)=O)n4)c3)cc2C(F)(F)F)CC1	66.1% (inactive)
O=C(CCCCCCN1CC(=O)N2[C@@H](c3ccccc3Br)c3[nH]c4ccccc4c3C[C@H]2C1=O)NO	5.1% (active)
O=C(Nc1ccc(N=Cc2c(O)[nH]c3ccccc23)cc1)Nc1ccc(S(=O)(=O)Nc2ncccn2)cc1	117% (inactive)
Cc1cccc2sc(/N=C(\N)C(Br)Br)nc12	0.778% (active)
